Source: PubChem BioAssay (National Center for Advancing Translational Sciences (NCATS))
AMA1 RON2 block: inhibitors of Plasmodium falciparum AMA1-RON2 interaction; AlphaScreen AMA1-biotinylated RON2 peptide binding; Potency, µM (doses to about 58.2 µM), hits mostly inhibitors; 360,000 tested, 0.2% active; also: nearly all actives have a fitted effect of over 45% in size
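AMA1 (3D7) with his tag at 25 nM final met compounds first, then biotinylated RON2 peptide at 25 nM; detection used donor plus acceptor beads, 10 µg/mL apiece, read by AlphaScreen after 30 min at room temperature.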
AmpC detergent: blocks E. coli AmpC beta-lactamase in detergent assay; 370,000 tested, 0.041% active; Potency, µM (titrated, usually from 114 µM), usual class: inhibitors; AmpC hydrolysis of nitrocefin, absorbance 480 nm, 0.01% Triton; P00811; AID 485294; also: nearly all actives have a fitted effect of over 25% in size
Target sequence (P00811 whole entry, looked up): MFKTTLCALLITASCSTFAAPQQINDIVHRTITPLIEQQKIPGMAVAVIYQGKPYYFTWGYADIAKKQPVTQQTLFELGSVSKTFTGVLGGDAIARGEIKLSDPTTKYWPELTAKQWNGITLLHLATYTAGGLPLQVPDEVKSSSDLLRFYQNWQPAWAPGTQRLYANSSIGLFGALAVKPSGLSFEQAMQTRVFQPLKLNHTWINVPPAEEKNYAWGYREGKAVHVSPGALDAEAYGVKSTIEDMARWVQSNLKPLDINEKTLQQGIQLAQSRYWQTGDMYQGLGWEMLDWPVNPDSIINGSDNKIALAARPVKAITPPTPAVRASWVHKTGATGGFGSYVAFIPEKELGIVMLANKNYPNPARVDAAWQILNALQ
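20 mM phosphate pH 7.0 + 0.01% (detergent screen) or 0.0001% Triton X-100; 5.3 nM AmpC reagent; cpd preinc 15 min RT; nitrocefin (800 uM stock) to start; A480 q20 s × 4 min; Activity was normalised to no-enzyme and no-compound control wells.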
AmpC inh no detg: AmpC beta-lactamase inhibition without detergent. P00811. AmpC nitrocefin hydrolysis, absorbance 480 nm, 0.0001% Triton. Potency, µM (titrated, usually from 57.1 µM), most hits filed as inhibitors. 330,000 tested, 0.52% active; also: nearly all actives have a fitted effect of over 20% in size
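20 mM phosphate pH 7.0 + 0.01% (detergent screen) or 0.0001% Triton X-100; 5.3 nM AmpC reagent; cpd preinc 15 min RT; nitrocefin (800 uM stock) to start; A480 q20 s × 4 min; Activity was normalised to no-enzyme and no-compound control wells.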
Giardia FBPA inh-1: blocks Giardia fructose-bisphosphate aldolase activity; AID 2451; purified Giardia FBPA; 290,000 tested, 0.71% active; Potency, µM (highest dose often 59.6 µM), actives largely listed as inhibitors; also: nearly all actives have a fitted effect of over 55% in size
Target sequence (A8B2U2 whole entry, looked up): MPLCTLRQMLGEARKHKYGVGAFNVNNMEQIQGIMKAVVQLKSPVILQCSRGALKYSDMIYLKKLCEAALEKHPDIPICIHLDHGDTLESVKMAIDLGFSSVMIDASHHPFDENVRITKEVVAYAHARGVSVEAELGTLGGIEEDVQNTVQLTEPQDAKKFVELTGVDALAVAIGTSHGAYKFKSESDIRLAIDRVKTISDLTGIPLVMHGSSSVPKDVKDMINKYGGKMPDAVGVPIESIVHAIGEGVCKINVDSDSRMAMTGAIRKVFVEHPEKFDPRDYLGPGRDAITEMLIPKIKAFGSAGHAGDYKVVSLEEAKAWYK
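Giardia FBPA (40 nM reagent) was preincubated 10 min at RT with compound (up to 57.5 uM final), then substrate plus GAPDH/TPI/NAD/arsenate coupling system with diaphorase/resazurin was added; resorufin fluorescence (525/598 nm) was read after 20 min.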
Giardia growth: inhibitors of Giardia lamblia growth. AID 2785. 1,500 tested, 5% active. shares compounds with Giardia FBPA inh-1. Potency, µM (titrated, usually from 57.5 µM), actives largely listed as inhibitors. Giardia lamblia trophozoite growth inhibition;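 also: trophozoites exposed to compound for 48 h at 37 °C; nearly all actives have a fitted effect of over 70% in size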
Mammal cell tox: toxic to mammalian cells in Giardia aldolase counter-screen; 1,500 tested, 4% active; mammalian cell viability counter-screen, qHTS; shares compounds with Giardia FBPA inh-1; Potency, µM (titrated, usually from 57.5 µM), hits mostly inhibitors;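 also: Chinese hamster ovary cells used as mammalian cytotoxicity surrogate; viability measured as cellular ATP by luminescence; compound exposure lasted 48 h before reading; nearly all actives have a fitted effect of over 60% in size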
Giardia FBPA inh-2: confirmation of Giardia fructose-bisphosphate aldolase inhibitors; Potency, µM (top dose mostly 57.5 µM), usual class: inhibitors; AID 2787; purified Giardia aldolase enzyme activity, qHTS; shares compounds with Giardia FBPA inh-1; 1,500 tested, 5% active; also: nearly all actives have a fitted effect of over 45% in size
Rabbit aldolase: selectivity test for Giardia aldolase inhibitors: rabbit aldolase; shares compounds with Giardia FBPA inh-1; Rabbit muscle FBPA enzyme inhibition, selectivity counter-screen; Potency, µM (highest dose often 57.5 µM), most hits filed as inhibitors; 1,500 tested, 4% active; also: nearly all actives have a fitted effect of over 60% in size
GAPDH coupling: GAPDH inhibition flagged for Giardia aldolase hits | shares compounds with Giardia FBPA inh-1 | GAPDH coupling enzyme counterscreen, biochemical, qHTS | Potency, µM (doses to about 57.5 µM), hits mostly inhibitors | 1,500 tested, 6% active | AID 2795; also: nearly all actives have a fitted effect of over 55% in size
Hits are given with their value; – = inactive; ? = inconclusive; · = no result given; [ ] = another dose, or the depositor's remark. In the library only some 1.1% were active in any assay of this set; here they are far more common. Calls follow the shape of the dose curve; as a rule, active = well fitted curve in the direction sought with a large enough effect; inconclusive = small, poorly fitted or top-dose-only effect, or another doubt; inactive = no such curve, though single readings can be large; an effect the other way counts as inactive or inconclusive.

SMILES | AMA1 RON2 block | AmpC detergent | AmpC inh no detg | Giardia FBPA inh-1 | Giardia growth | Mammal cell tox | Giardia FBPA inh-2 | Rabbit aldolase | GAPDH coupling
COc1ccc(CCCC(=O)N/N=C/c2ccccc2OC)cc1 | – | – | – | 15.8µM | –[10.4 µM] | – | ? | 39.8µM | 25.1µM
Cc1cc(C)c(O)c(N)c1 | · | – | – | 19.9µM | –[10.4 µM] | – | ? | ? | –
Nc1nc(=S)c2[nH]cnc2[nH]1 | – | – | – | 3.15µM | – | 7.08µM | – | – | –
CC(C(=O)Nc1cccc([N+](=O)[O-])c1)[n+]1ccccc1 (centres undefined) | – | – | – | 16µM | ? | – | – | – | –
Cc1cc(C)c2c(CC(=O)Nc3ccccc3C(F)(F)F)coc2c1 | · | – | · | · | · | · | · | · | ·
CC1CCN(c2ccc(-c3nc(C(C)C)no3)cc2[N+](=O)[O-])CC1 | · | – | · | · | · | · | · | · | ·
c1ccc(-c2nn[nH]n2)cc1 | – | – | – | – | · | · | · | · | ·
CCOC(=O)c1ccc(N2CSC3=C(C#N)C(c4cccs4)CC(=O)N3C2)cc1 (centres undefined) | – | – | – | 19.9µM | – | – | – | – | –
CN(C)CCn1c(NCc2ccc3c(c2)OCO3)nc2ccccc21 | – | – | – | 28µM | ? | – | – | – | –
NC(=N\N=Cc1ccccc1)/C(N)=N/N=Cc1ccccc1 | – | · | · | · | · | · | · | · | ·
Cc1c(N=Nc2c(O)n(C)c(=O)n(C)c2=O)c(=O)n(-c2ccccc2)n1C | – | ? | – | – | · | · | · | · | ·
O=c1c2cn[nH]c2[nH]c(=S)n1-c1ccccc1F | – | – | – | 7.06µM | – | – | – | – | –
Cc1nc2cnc(Oc3cccc(Cl)c3)nc2n(CCc2ccccc2)c1=O | · | · | · | – | · | · | · | · | ·
CC(C)=CCc1c2c(c3occ(-c4ccc(O)c(O)c4)c(=O)c3c1O)C=CC(C)(C)O2 | – | · | · | – | · | · | · | · | ·
CCC(O)c1cnc(OCc2ccccc2)nc1OCc1ccccc1 (centres undefined) | – | · | · | · | · | · | · | · | ·
O=c1c2ccccc2nc(/C=C/c2cc(Br)ccc2O)n1CCCO | – | – | – | – | · | · | · | · | ·
CC(C)n1c(=O)c2ccccc2n1Cc1cn(Cc2cccs2)nn1 | – | · | · | · | · | · | · | · | ·
O=C(CNCC1CCCO1)NCc1ccco1 (centres undefined) | – | – | – | 16µM | ? | – | – | – | –
COc1cc(/C=C2\SC(=S)N(NC(=O)c3ccc(O)cc3)C2=O)ccc1O | ? | – | – | – | · | · | · | · | ·
COC(=O)c1c(NC(=O)C(C)(C)C)sc2c1CCN(Cc1ccccc1)C2 | – | ? | – | 11µM | – | – | – | – | –
Cc1cccnc1Nc1nc(-c2ccc(O)c(O)c2)cs1 | – | – | – | 9.98µM | – | – | – | – | –
CCOc1ccc(/C=N/Nc2nc(=O)[nH]nc2C)cc1OC | – | – | – | 20µM | ? | – | – | – | –
Cc1ccc(NC2=C/C(=N/S(=O)(=O)c3cccs3)c3ccccc3C2=O)cc1 | – | – | – | ? | · | · | · | · | ·
CCCN1C(=O)c2cc(C(=O)Nc3ccc(OC)c(OC)c3)ccc2C1Nc1ccc(OC)c(OC)c1 (centres undefined) | – | – | – | – | · | · | · | · | ·
Cc1ccc(CN2CCN(C(=O)c3ccncc3)CC2)cc1 | – | – | – | 17.7µM | – | – | – | – | –
SMILES | AMA1 RON2 block | AmpC detergent | AmpC inh no detg | Giardia FBPA inh-1 | Giardia growth | Mammal cell tox | Giardia FBPA inh-2 | Rabbit aldolase | GAPDH coupling
CC1(C(=O)NCC2CC2)CCN1C(=O)C1(c2ccccc2)CC1 (centres undefined) | – | · | · | · | · | · | · | · | ·
O=C(CSc1ccccc1)Nc1nnc(C2CC2)s1 | – | – | – | 14.1µM | ? | – | – | – | –
Cc1ccc(-c2n[nH]c(=S)n2/N=C/c2c(C)[nH]n(-c3ccccc3)c2=O)cc1 | – | – | – | 10µM | – | – | ? | – | –
NC(=O)c1c(NC(=O)Cc2ccccc2)sc2c1CCN(Cc1ccccc1)C2 | – | – | – | 13µM | ? | – | – | – | –
O=C(Nc1ncn[nH]1)c1c(Cl)ccc(Cl)c1Cl | – | – | – | – | · | · | · | · | ·
CCCc1nnc(NC(=O)Cc2coc3c(C)c(C)ccc23)s1 | · | – | · | · | · | · | · | · | ·
COc1ccc(C(=O)NC(=S)Nc2cccnc2)cc1Cl | – | – | – | 10µM | –[10.4 µM] | – | – | – | –
CCOc1ccc(N(CC)C(=O)COc2cc(=O)n(CC)c3ccccc23)cc1 | – | – | – | – | · | · | · | · | ·
CC(C)(C)c1ccc(/C=N/Nc2nncn2N)cc1 | – | ? | – | 15.8µM | –[10.4 µM] | – | 14.1µM | ? | ?
COC(=O)c1ccc(N=Nc2c(C)[nH]n(-c3ccccc3)c2=O)cc1 | ? | – | – | 13µM | – | – | – | – | –
CCOc1ccccc1CNC(=O)CCCN1C(=O)COc2ccc(C)cc21 | · | – | · | · | · | · | · | · | ·
COc1cccc(C(=O)NC(=S)Nc2cccnc2)c1 | – | – | – | ? | · | · | · | · | ·
CCCCNC(=O)c1nc(C2CCN(S(=O)(=O)c3ccc(F)c(F)c3)CC2)oc1-c1ccccc1 | – | · | · | · | · | · | · | · | ·
O=c1c2cn[nH]c2[nH]c(=S)n1-c1ccccc1Cl | – | – | – | 25.1µM | – | – | – | – | –
Cc1cc(CNC(=O)[C@]2(C(F)(F)F)C[C@H](CCC3CCCCC3)CCCO2)nn1C | · | · | · | – | · | · | · | · | ·
Nc1cc2nc3ccccc3oc-2cc1=O | – | – | – | 18µM | –[10.4 µM] | – | ? | – | ?
C=CCNC(=S)N1CCN(Cc2ccccc2)CC1 | ? | – | – | 17.7µM | –[10.4 µM] | – | – | – | –
Cc1ccc(CNC(=O)c2cc3sc(Cl)cc3n2C)cc1 | · | – | · | · | · | · | · | · | ·
CC(C)(C)c1ccc(OCCCn2ccnc2)cc1 | ? | – | – | 28µM | – | – | – | – | –
O=C(NC(=S)Nc1cccc(C(F)(F)F)c1)c1ccc2nonc2c1 | – | – | – | 9.98µM | –[10.4 µM] | – | – | – | –
COCCNC(=O)C1(C(F)(F)F)C/C(=C/CCO)CCCO1 (centres undefined) | · | · | · | – | · | · | · | · | ·
COc1ccc(CCN(C)C(=O)C2CCCN(C3CCN(Cc4ccccc4)CC3)C2)cc1OC (centres undefined) | ? | ? | – | 17.8µM | ? | – | – | – | –
N#Cc1c[nH]n2c(NC3CCCCC3)c(-c3ccccc3F)nc12 | · | – | · | · | · | · | · | · | ·
O=C(Nc1nnc(C2=COCCO2)o1)c1ccc(S(=O)(=O)N2CCCC2)cc1 | – | – | – | 3.5µM | – | – | – | – | –
